Assay outcomes as filed in PubChem.
TSHR antagonist: Antagonists of the Thyroid Stimulating Hormone Receptor: HTS campaign | activity change, negative = inhibition, % at 11.5 µM | Thyrotropin receptor (Homo sapiens), P16473 | 330,000 tested, 0.2% active | TSHR-expressing cells, TSH-stimulated cAMP HTRF, 2 h; stronger effect = lower value;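 active = activity change below a set negative limit, meaning inhibition stronger than a set level, cut at about -70% in these data; inconclusive = activity change between two set negative limits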; note: % is set by controls: 0 for no effect and ±100 for the full control effect
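Freshly harvested TSHR cells receive pin-tooled compound, then EC80 TSH at 4nM final. After 2 hours at 37 deg C, antibody in lysis buffer and cAMP-d2 are added; 30 minutes at ambient temperature precede the HTRF read.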
PTHR1 ag: qHTS for PTHR1 Agonists: Primary Screen; HEK293 GP2 PTHR1 cells, GloSensor cAMP luminescence, 1 h; Potency, µM (top dose mostly 115 µM), without a hit: at the top dose activation, most hits filed as activators; 410,000 tested, 0.075% active; note: potency is the fitted concentration of half-maximal effect; nearly all actives have a fitted effect of over 55% in size
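HEK-293-derived GP2 cells expressing PTHR1 and a GloSensor cAMP reporter, 3,000/well, plated overnight, given luciferin plus IBMX (each 0.5 mM as added) for 1 h at 37 °C, then compound for 1 h at 37 °C. Luminescence was read after 15 min at room temperature.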
NPSR antagonist: qHTS Assay for Antagonists of the Neuropeptide S Receptor: cAMP Signal Transduction. Q6W5P4. CHO-NPSR cells, cAMP TR-FRET, antagonist mode. Potency, µM (titrated, usually from 38.3 µM), for inactives: at the highest dose activity change, negative = inhibition, actives largely listed as inhibitors. 220,000 tested, 1% active. AID 1461, 2008; note: potency is the fitted concentration of half-maximal effect; % is set by controls: 0 for no effect and ±100 for the full control effect; nearly all actives have a fitted effect of over 50% in size
RXFP1 antagonist: qHTS Assay for Antagonists of the Relaxin Receptor RXFP1; HEK293-RXFP1, relaxin-stimulated cAMP HTRF, 30 min; stronger effect = lower value; 350,000 tested, 0.59% active; activity change, negative = inhibition, % at 57.5 µM; AID 1259400, 2018; Relaxin receptor 1 (Homo sapiens), Q9HBX9;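 active = activity change of -60% or lower, but not beyond a set lower limit; inconclusive = change between -60% and -40%, or beyond the set limit; inactive = change above -40%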; note: % is set by controls: 0 for no effect and ±100 for the full control effect
Target sequence (Q9HBX9 whole entry, looked up): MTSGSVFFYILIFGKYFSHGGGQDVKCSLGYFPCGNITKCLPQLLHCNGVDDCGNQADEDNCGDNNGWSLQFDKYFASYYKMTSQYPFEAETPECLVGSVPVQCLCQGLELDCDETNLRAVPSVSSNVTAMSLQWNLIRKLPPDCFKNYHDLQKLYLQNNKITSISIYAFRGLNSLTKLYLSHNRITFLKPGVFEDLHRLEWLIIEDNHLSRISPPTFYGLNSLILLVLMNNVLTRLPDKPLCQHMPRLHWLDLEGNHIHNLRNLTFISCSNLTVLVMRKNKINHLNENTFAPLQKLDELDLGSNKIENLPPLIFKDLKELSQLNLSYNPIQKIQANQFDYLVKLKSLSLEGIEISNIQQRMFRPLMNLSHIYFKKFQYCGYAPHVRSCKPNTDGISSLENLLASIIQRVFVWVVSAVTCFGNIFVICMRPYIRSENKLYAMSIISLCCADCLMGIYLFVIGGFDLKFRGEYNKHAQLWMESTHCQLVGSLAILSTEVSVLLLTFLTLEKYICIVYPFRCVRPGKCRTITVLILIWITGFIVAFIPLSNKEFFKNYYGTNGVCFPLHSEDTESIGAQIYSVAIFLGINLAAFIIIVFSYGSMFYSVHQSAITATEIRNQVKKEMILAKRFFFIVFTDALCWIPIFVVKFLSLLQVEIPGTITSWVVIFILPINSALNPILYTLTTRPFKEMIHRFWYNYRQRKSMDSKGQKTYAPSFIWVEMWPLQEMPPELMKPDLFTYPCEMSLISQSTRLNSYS
HEK293 tox: qHTS of GLP-1 Receptor Inverse Agonists: Cytotox Screen; Potency, µM (titrated, usually from 38.3 µM), for the others: at the top dose activity change, negative = inhibition, actives largely listed as inhibitors; 410,000 tested, 0.13% active; HEK293 cAMP-luciferase reporter cells, luminescence, 24 h; AID 624418, 2012;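 note: loss of luciferase light is scored as toxicity; potency is the fitted concentration of half-maximal effect; % is set by controls: 0 for no effect and ±100 for the full control effect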
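Here, cytotoxicity is scored as loss of luminescence. The MLSMR collection was tested on cells seeded in medium containing 10% Nu serum, with a 24 hr compound exposure preceded by 12 hours of culture.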
RXFP1 agonist: qHTS Assay for Agonists of the Relaxin Receptor RXFP1; Relaxin receptor 1 (Homo sapiens), Q9HBX9; HEK293T-RXFP1 cAMP TR-FRET, 30 min; response scale: percent of porcine relaxin response, buffer zero; Potency, µM (top dose mostly 57.5 µM), for the others: top-dose activation, hits mostly activators; 370,000 tested, 0.3% active; note: potency is the fitted concentration of half-maximal effect; % is set by controls: 0 for no effect and ±100 for the full control effect; nearly all actives have a fitted effect of over 60% in size
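Agonist response is measured as cAMP accumulation in an RXFP1-transfected HEK293T line under PDE4 inhibition. Values are scaled between buffer-only and 29 nM porcine relaxin, and EC50s come from standard Hill equation fits.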
Active calls of the source: *; i = inactive; ? = inconclusive; nt = no result shown; [ ] = dose if it differs, or a comment. The entries come from a sample that favours hits as a whole. Unless noted, calls come from the whole dose curve; as a rule, active = well fitted curve in the direction sought with a large enough effect; inconclusive = small, poorly fitted or top-dose-only effect, or another doubt; inactive = no such curve, though single readings can be large; an effect the other way counts as inactive or inconclusive.

SMILES | TSHR antagonist | PTHR1 ag | NPSR antagonist | RXFP1 antagonist | HEK293 tox | RXFP1 agonist
Cc1cc2c(cc3c(SCc4ccccc4Cl)nnc(C)n32)o1 | nt | i | nt | -17 | 1% | 7%
COc1ccc(N2CCN(c3ccc(NC(=O)C4CCCCC4)cc3C#N)CC2)cc1 | 11 | i | -9%[46.1 µM] | -21 | -13% | 12%
O=C(/C=C/c1ccccc1)c1cc(Br)ccc(=O)c1O | -85* | -47%[57.5 µM] | ? | -23 | ? | 1%
CCCCCCCCCCCCOCCO | nt | nt | nt | -8 | nt | nt
Cc1ccc(C(=O)O)cc1NC(=O)C1=CSCCO1 | 5 | 11% | nt | -110* | 3% | 0%
CC(=O)Oc1c(C)cc(Cl)cc1C(=O)Nc1ccc([N+](=O)[O-])cc1Cl | -82* | -54% | -40% | -16 | ? | 6%
Nc1sccc1C(=O)NCc1ccccc1 | nt | -4% | nt | nt | -9% | nt
Cc1ccc(-c2nn(-c3ccccc3)cc2C=C2C(=O)CC(C)(C)CC2=O)cc1 | 12 | -36%[57.5 µM] | -5%[46.1 µM] | ? | -32% | 2%
CCOC(=O)CN1C(c2ccccc2O)Nc2ccc(Br)cc2C1c1ccccc1 (stereo not drawn) | 6 | -12% | -17%[46.1 µM] | -73* | 9% | 0%
COc1ccc(CN2CCN(C(=O)c3ccc(S(=O)(=O)NCc4ccco4)cc3)CC2)cc1 | -34 | -49% | nt | -7 | -9% | 0%
CC(=O)NCCOc1cccc2ccccc12 | 1 | -26%[57.5 µM] | 15%[46.1 µM] | 9 | 0% | 0%
CCC(C)[C@H]1CNCCN1CCc1cccc2ccccc12 (stereo partly drawn) | 11 | ? | nt | nt | 2% | -1%
O=[N+]([O-])c1ccc(Nc2ccccc2)c2nonc12 | -5 | -74% | nt | 2 | ? | 1%
CC1CN(c2cc3c(cc2F)c(=O)c(C(=O)O)cn3-c2ccc(F)cc2F)CCN1 (stereo not drawn) | nt | nt | nt | 10 | nt | nt
C/C(=N\NC(=O)COc1ccccc1-c1ccccc1)c1ccccn1 | -6 | -21% | 7.9µM* | -23 | ? | 2%
O=C(CS(=O)(=O)c1ccc(Cl)cc1)Nc1nnc(-c2cccs2)o1 | -7 | -11% | nt | -75* | 4% | 3%
O=C(CSc1nc(C2CC2)nc2ccccc12)N1c2ccccc2Sc2ccc(C(F)(F)F)cc21 | 3 | i | 7.9µM* | 2 | ? | 0%
COc1ccc(S(=O)(=O)NC(C)(C)CO)cc1-c1nnc2c3ccccc3c(C)nn12 | nt | -25% | nt | 10 | 3% | 24%
CCC(=O)Nc1ccc(NCc2cccs2)cc1 | 16 | -7% | nt | 6 | 5% | -2%
CCN(CC)c1ccc(C(=C2C=CC(=[N+](CC)CC)C=C2)c2ccccc2)cc1 | nt | -38% | nt | ? | 5µM* | nt
Cc1cc(OCc2cc(C(=O)N(C)Cc3ccccn3)no2)cc(C)c1Cl | 1 | -34% | nt | -8 | 2% | -1%
COc1ccc(OC)c(S(=O)(=O)NCC(=O)NC2CCCc3ccccc32)c1 (stereo not drawn) | -2 | i | nt | -11 | 10% | 1%
CSc1nc2sc3c(c2c(=S)[nH]1)CC(C)(C)OC3 | -5 | -25% | nt | -5 | 0% | ?
CCOC(=O)c1ccc(NC(=S)Nc2ccc(Cl)cn2)cc1 | -1 | ? | 5% | 8 | -1% | 14%
c1ccc(-c2nnc(CN3CCN(c4ccccn4)CC3)o2)cc1 | nt | i | nt | 1 | -3% | 3%
SMILES | TSHR antagonist | PTHR1 ag | NPSR antagonist | RXFP1 antagonist | HEK293 tox | RXFP1 agonist
COc1ccc(NC(=O)Cn2nnc(C(=O)NCc3cccs3)c2N)c(OC)c1 | -132* | -59% | nt | 6 | ? | -1%
OC1(c2ccccc2)CCN(Cc2ccccc2)CC1 | -8 | -15% | 17% | -21 | -12% | 3%
C[n+]1ccc(/C=C/c2ccccc2O)c2ccccc21 | -26 | i | 13µM* | -27 | 8%[7.66 µM] | -3%
O=C(c1ccc2c(=O)n3c(nc2c1)CCCCC3)N1CCN(c2ccccc2)CC1 | 1 | i | 9% | -13 | 8% | 0%
CN(CCCC[C@H](CNCc1ccc(-c2ccccc2)cc1)N1C[C@H](c2ccccc2)N(CCc2ccc(Cl)c(Cl)c2)C(=O)C1=O)Cc1ccc(-c2ccccc2)cc1 | 3 | nt | 10µM* | nt | nt | 10%
O=C(CCN1C(=O)c2ccccc2S1(=O)=O)N1CCN(c2ccccc2F)CC1 | -8 | -9% | nt | -112* | 6% | -1%
COc1ccccc1N1CCN(CCCCNS(=O)(=O)c2cccc3c(N(C)C)cccc23)CC1 | -8 | nt | -2%[46.1 µM] | nt | nt | nt
CC(=O)c1cccc(NC(=O)c2nc3ccccc3n(C)c2=O)c1 | nt | i | nt | 22 | -20% | 16µM*
COc1ccccc1C(=O)NCCC(=O)Nc1nc2ccccc2[nH]1 | -2 | i | nt | -86* | -17% | 1%
CCCCCCCCCCCCCCCC(=O)NCC(COP(=O)([O-])OCC[N+](C)(C)C)OCC (stereo not drawn) | 9 | nt | 10µM* | nt | nt | nt
CN(CC(=O)Nc1cccc(F)c1)C(=O)CSc1ccc(Br)cc1 | 0 | i | nt | -72* | -9% | 0%
COC(=O)c1c(NC(=O)c2c(OC)cccc2OC)sc2c1CCCC2 | nt | -44% | nt | -9 | 4% | 1%
Cc1cccc(OCC(O)CNC(C)(C)C)c1C (stereo not drawn) | nt | nt | nt | 11 | nt | nt
O=c1c2sc3ccccc3c2n(Cc2ccccc2F)c(=O)n1CCc1ccccc1 | nt | -5% | nt | nt | 2% | 0%
O=C(N=Nc1c(O)[nH]c2ccc(Br)cc12)c1ccco1 | nt | i | nt | 18 | 4% | nt
CCCCOC(=O)c1ccc(OC(=O)c2sc3ncn(Cc4cccc(F)c4)c(=O)c3c2C)cc1 | nt | i | nt | -1 | 3% | 9%
Cc1c(Cl)cccc1NC(=S)N=Nc1c(O)n(CN2CCOCC2)c2ccccc12 | -1 | -23% | -48% | -26 | 1.4µM* | -1%
CCCN1CCN(C(=O)c2cc3c(s2)-c2ccccc2OC3)CC1 | -18 | -13% | nt | nt | -10% | 18µM*
